# PubChem BioAssay (NCI)
# About 79,000 compounds went through this panel and 15% of them were active in at least one assay; those are over-represented in the sample as a whole. Unmarked numbers belong to inactive results. Active and inactive are the calls of the source. Rule as the data show it: active = growth inhibition above about 70%; inactive = the rest.
# Columns and labels:
# [1] = NCI Yeast Anticancer Drug Screen. Data for the rad52 strain (AID 147);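 also: 0% = growth of vehicle-treated control cultures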; settings: S. cerevisiae rad52 mutant growth inhibition, active compounds read high
# In short: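 Read-out: growth inhibition versus vehicle-treated controls. Cells were a DNA repair-deficient yeast strain treated with compounds.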
# [2] = NCI Yeast Anticancer Drug Screen. Data for the wt1 strain (AID 149);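 also: 0% = growth of vehicle-treated wt1 cultures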; settings: S. cerevisiae wt1 strain (SPY 50644) growth inhibition, active compounds read high
# In short: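 wt1 yeast, compound-treated; % growth inhibition vs vehicle control.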
# [3] = NCI Yeast Anticancer Drug Screen. Data for the rad50EPP+ strain (AID 151);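 also: 0% = growth of vehicle-treated control cultures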; settings: S. cerevisiae rad50 mutant strain, active compounds read high
# In short: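 Growth inhibition read against vehicle controls in rad50EPP+ yeast, a strain altered in DNA damage repair, after compound exposure.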
# [4] = NCI Yeast Anticancer Drug Screen. Data for the mgt1 strain (AID 153); settings: S. cerevisiae mgt1 mutant growth inhibition, active compounds read high
# In short: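 mgt1 yeast grown with test compound; read-out is growth inhibition versus vehicle-treated cultures.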
# [5] = NCI Yeast Anticancer Drug Screen. Data for the rad50 strain (AID 155);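 also: 0% = growth of vehicle-only cultures of the same strain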; settings: S. cerevisiae rad50 strain growth inhibition, active compounds read high
# In short: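 Genetically altered yeast (DNA repair pathway); compound treatment; growth inhibition vs vehicle ctrl.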
# [6] = NCI Yeast Anticancer Drug Screen. Data for the mec2-1 strain (AID 157); settings: S. cerevisiae mec2-1 strain, active compounds read high
# In short: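 Yeast mec2-1 mutant treated with compound. Readout: growth inhibition vs vehicle controls.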
# [7] = NCI Yeast Anticancer Drug Screen. Data for the rad14 strain (AID 159);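 also: 0% = growth of vehicle-treated control cultures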; settings: S. cerevisiae rad14 strain growth inhibition, active compounds read high
# In short: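 Test compounds were applied to a repair-deficient yeast strain. Its growth was then compared with that of cultures given vehicle alone, and inhibition was expressed relative to those controls.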
# [8] = NCI Yeast Anticancer Drug Screen. Data for the sgs1 mgt1 strain (AID 161);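 also: 0% = growth of cultures given vehicle only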; settings: S. cerevisiae sgs1 mgt1 strain, active compounds read high
# In short: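 Genetically altered yeast, compound exposure, growth inhibition relative to vehicle.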
# [9] = NCI Yeast Anticancer Drug Screen. Data for the CLN2oe strain (AID 163);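 also: 0% = growth of vehicle-only control cultures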; settings: S. cerevisiae CLN2oe strain, active compounds read high
# In short: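 Read-out: yeast growth inhibition, expressed relative to vehicle-only controls. The strain bears an engineered cell-cycle alteration.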
# [10] = NCI Yeast Anticancer Drug Screen. Data for the cln2 rad14 strain (AID 165);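 also: 0% = growth equal to vehicle treated cultures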; settings: S. cerevisiae cln2 rad14 strain, active compounds read high
# In short: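 cln2 rad14 yeast strain; compound exposure; growth inhibition read vs vehicle controls.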
# [11] = NCI Yeast Anticancer Drug Screen. Data for the bub3 strain (AID 167); settings: S. cerevisiae bub3 mutant strain, active compounds read high
# In short: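 Yeast carrying a defined mutation is treated with each compound, and growth is compared with that of vehicle-exposed cells to give inhibition.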
# [12] = NCI Yeast Anticancer Drug Screen. Data for the wt2 strain (AID 169);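 also: 0% = growth of vehicle-treated yeast cultures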; settings: S. cerevisiae wt2 strain growth inhibition, active compounds read high
# In short: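 Read-out: growth inhibition versus vehicle-treated control cultures after compound exposure of the yeast strain.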
# [13] = NCI Yeast Anticancer Drug Screen. Data for the mlh1 strain (AID 171);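 also: 0% = growth of vehicle-treated control cultures of the same strain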; settings: S. cerevisiae mlh1 strain growth inhibition, active compounds read high
# In short: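 Read-out: growth inhibition versus vehicle controls. Strain: engineered yeast with a defined DNA repair or cell cycle defect, compound-treated.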
# [14] = NCI Yeast Anticancer Drug Screen. Data for the sgs1 strain (AID 173);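 also: 0% = growth of vehicle-only control cultures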; settings: S. cerevisiae sgs1 mutant, active compounds read high
# In short: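 Read-out: yeast growth inhibition relative to vehicle controls, following compound exposure of a strain with a defined DNA repair/cell cycle alteration.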
# [15] = NCI Yeast Anticancer Drug Screen. Data for the mlh1 rad18 strain (AID 175); settings: S. cerevisiae mlh1 rad18 strain growth inhibition, active compounds read high
# In short: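 Yeast w/ defined DNA-repair lesions; compound exposure; growth vs vehicle controls → % inhibition.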
# [16] = NCI Yeast Anticancer Drug Screen. Data for the rad18 strain (AID 177); settings: S. cerevisiae rad18 mutant growth inhibition, active compounds read high
# In short: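 Readout: growth inhibition vs vehicle controls. Cells: genetically altered yeast strain, DNA repair defect.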
# [17] = at 5.0 µM (retest, dose inferred, filed as 0.5)
# [18] = at 50.0 µM (retest, dose inferred, filed as 5.0)
smiles,measurement,setting,value
Cc1c(Cl)c(C)c(Cl)c(O)c1Cl,growth inhibition,[1]; at 1.2 µM,17%
same,growth inhibition,[1]; at 3.7 µM,7%
same,growth inhibition,[1]; at 11.0 µM,28%
same,growth inhibition,[1]; at 33.0 µM,79% (active)
same,growth inhibition,[1]; at 100.0 µM,98% (active)
same,growth inhibition,[2]; at 1.2 µM,11%
same,growth inhibition,[2]; at 3.7 µM,9%
same,growth inhibition,[2]; at 11.0 µM,13%
same,growth inhibition,[2]; at 33.0 µM,80% (active)
same,growth inhibition,[2]; at 100.0 µM,98% (active)
same,growth inhibition,[3]; at 1.2 µM,-21%
same,growth inhibition,[3]; at 3.7 µM,-9%
same,growth inhibition,[3]; at 11.0 µM,-6%
same,growth inhibition,[3]; at 33.0 µM,75% (active)
same,growth inhibition,[3]; at 100.0 µM,93% (active)
same,growth inhibition,[4]; at 1.2 µM,18%
same,growth inhibition,[4]; at 3.7 µM,7%
same,growth inhibition,[4]; at 11.0 µM,56%
same,growth inhibition,[4]; at 33.0 µM,98% (active)
same,growth inhibition,[4]; at 100.0 µM,98% (active)
same,growth inhibition,[5]; at 1.2 µM,-14%
same,growth inhibition,[5]; at 3.7 µM,-21%
same,growth inhibition,[5]; [17],45%
same,growth inhibition,[5]; at 11.0 µM,-8%
same,growth inhibition,[5]; at 33.0 µM,92% (active)
same,growth inhibition,[5]; [18],95% (active)
same,growth inhibition,[5]; at 50.0 µM,92.9% (active)
same,growth inhibition,[5]; at 100.0 µM,98% (active)
same,growth inhibition,[6]; at 1.2 µM,-19%
same,growth inhibition,[6]; at 3.7 µM,7%
same,growth inhibition,[6]; [17],51%
same,growth inhibition,[6]; at 11.0 µM,-7%
same,growth inhibition,[6]; at 33.0 µM,79% (active)
same,growth inhibition,[6]; [18],96% (active)
same,growth inhibition,[6]; at 50.0 µM,93.2% (active)
same,growth inhibition,[6]; at 100.0 µM,99% (active)
same,growth inhibition,[7]; at 1.2 µM,5%
same,growth inhibition,[7]; at 3.7 µM,6%
same,growth inhibition,[7]; at 11.0 µM,11%
same,growth inhibition,[7]; at 33.0 µM,95% (active)
same,growth inhibition,[7]; at 100.0 µM,99% (active)
same,growth inhibition,[8]; [17],2%
same,growth inhibition,[8]; [18],99% (active)
same,growth inhibition,[8]; at 50.0 µM,90.8% (active)
same,growth inhibition,[9]; at 1.2 µM,8%
same,growth inhibition,[9]; at 3.7 µM,-11%
same,growth inhibition,[9]; at 11.0 µM,29%
same,growth inhibition,[9]; at 33.0 µM,88% (active)
same,growth inhibition,[9]; at 100.0 µM,99% (active)
same,growth inhibition,[10]; [17],32%
same,growth inhibition,[10]; [18],100% (active)
same,growth inhibition,[10]; at 50.0 µM,93% (active)
same,growth inhibition,[11]; at 1.2 µM,-17%
same,growth inhibition,[11]; at 3.7 µM,-2%
same,growth inhibition,[11]; [17],27%
same,growth inhibition,[11]; at 11.0 µM,12%
same,growth inhibition,[11]; at 33.0 µM,76% (active)
same,growth inhibition,[11]; [18],100% (active)
same,growth inhibition,[11]; at 50.0 µM,93% (active)
same,growth inhibition,[11]; at 100.0 µM,100% (active)
same,growth inhibition,[12]; at 1.2 µM,-25%
same,growth inhibition,[12]; at 3.7 µM,-20%
same,growth inhibition,[12]; at 11.0 µM,14%
same,growth inhibition,[12]; at 33.0 µM,92% (active)
same,growth inhibition,[12]; at 100.0 µM,99% (active)
same,growth inhibition,[13]; at 1.2 µM,8%
same,growth inhibition,[13]; at 3.7 µM,-4%
same,growth inhibition,[13]; at 11.0 µM,29%
same,growth inhibition,[13]; at 33.0 µM,91% (active)
same,growth inhibition,[13]; at 100.0 µM,99% (active)
same,growth inhibition,[14]; at 1.2 µM,15%
same,growth inhibition,[14]; at 3.7 µM,9%
same,growth inhibition,[14]; at 11.0 µM,34%
same,growth inhibition,[14]; at 33.0 µM,95% (active)
same,growth inhibition,[14]; at 100.0 µM,99% (active)
same,growth inhibition,[15]; [17],33%
same,growth inhibition,[15]; [18],97% (active)
same,growth inhibition,[15]; at 50.0 µM,72.2% (active)
same,growth inhibition,[16]; at 1.2 µM,-26%
same,growth inhibition,[16]; at 3.7 µM,-4%
same,growth inhibition,[16]; at 11.0 µM,-25%
same,growth inhibition,[16]; at 33.0 µM,65%
same,growth inhibition,[16]; at 100.0 µM,97% (active)
